The record followed here is PubChem BioAssay AID1508601 (ICCB-Longwood Screening Facility, Harvard Medical School, 2020).

Experiment [1] in a line: p53 stabilisation in HPV-positive human cells, imaging, p53-positive nuclei imaging, 24 h, 48 h (AID 1508601). Particulars: 24/48 h.
Experiment [2] has as its target Cellular tumor antigen p53 (Homo sapiens) (UniProt P04637). Described as above. As to conditions: 24/48 h, stronger effect = higher value.
Setting [3] is: measured here: cell number at 24 h, Library stock concentration: 3.33 mM.
The mark [4] stands for this setting: measured here: cell number at 48 h, Library stock concentration: 3.33 mM.
[5] abbreviates: Library stock concentration: 3.33 mM.
Setting [6] is: measured here: p53 positive nuclei at 24 h, Library stock concentration: 3.33 mM.
The mark [7] stands for this setting: measured here: cell number at 24 h, Library stock concentration: 80 uM.
Setting [8] is: measured here: cell number at 24 h, Library stock concentration: 400 uM.
The mark [9] stands for this setting: measured here: cell number at 24 h, Library stock concentration: 2 mM.
Setting [10] is: measured here: cell number at 24 h, Library stock concentration: 10 mM.
[11] abbreviates: measured here: cell number at 48 h, Library stock concentration: 80 uM.
The mark [12] stands for this setting: measured here: cell number at 48 h, Library stock concentration: 400 uM.
Where [13] appears, read: measured here: cell number at 48 h, Library stock concentration: 2 mM.
[14] abbreviates: measured here: cell number at 48 h, Library stock concentration: 10 mM.
Setting [15] is: Library stock concentration: 80 uM.
[16] abbreviates: Library stock concentration: 400 uM.
The mark [17] stands for this setting: Library stock concentration: 2 mM.
Setting [18] is: Library stock concentration: 10 mM.
Where [19] appears, read: measured here: p53 positive nuclei at 24 h, Library stock concentration: 80 uM.
Where [20] appears, read: measured here: p53 positive nuclei at 24 h, Library stock concentration: 400 uM.
Where [21] appears, read: measured here: p53 positive nuclei at 24 h, Library stock concentration: 2 mM.
[22] abbreviates: measured here: p53 positive nuclei at 24 h, Library stock concentration: 10 mM.
Where [23] appears, read: measured here: cell number at 24 h, concentration not given here.
Setting [24] is: measured here: cell number at 48 h, concentration not given here.
The mark [25] stands for this setting: measured here: p53 positive nuclei at 24 h, concentration not given here.

Structures are written as SMILES. Values joined by “and” are separate entries in the source; they are usually repeats but may differ in a detail not shown here. Equal values may be shown once. Out of some 5,700 compounds screened, about 85 (1%) were called active. Rule as the data show it: active = p53-positive nuclei above about 36% (passing the limit was not always enough); inactive = the rest. This excerpt belongs to a sample that is enriched for actives.

Sequence of Cellular tumor antigen p53 (Homo sapiens) (P04637 whole entry, looked up): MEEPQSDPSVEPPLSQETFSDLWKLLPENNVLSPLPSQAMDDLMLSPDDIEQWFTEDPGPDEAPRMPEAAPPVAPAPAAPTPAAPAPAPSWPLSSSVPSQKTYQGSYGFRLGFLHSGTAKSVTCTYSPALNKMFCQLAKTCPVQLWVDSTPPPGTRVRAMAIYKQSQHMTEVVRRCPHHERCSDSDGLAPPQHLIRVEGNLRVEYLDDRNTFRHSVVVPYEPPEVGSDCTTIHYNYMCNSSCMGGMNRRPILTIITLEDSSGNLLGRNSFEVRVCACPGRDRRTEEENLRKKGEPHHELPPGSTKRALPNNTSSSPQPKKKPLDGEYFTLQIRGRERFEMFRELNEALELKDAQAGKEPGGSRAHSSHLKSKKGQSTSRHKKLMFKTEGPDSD

With `O=C(O)CCCc1c[nH]c2ccccc12`, the nuclei count, normalised in experiment [1] (setting [3]) was 110%; in experiment [1] (setting [4]), 101%. Also, the p53-positive nuclei, normalised is -0.0398% (inactive) in experiment [2] (setting [5]) and 2.53% in experiment [2] (setting [6]).

As to `OCc1c[nH]c2ccccc12`, the nuclei count, normalised amounted to 116% in experiment [1] (setting [7]); 113% in experiment [1] (setting [8]); 124% in experiment [1] (setting [9]); 121% in experiment [1] (setting [3]); 113% in experiment [1] (setting [10]); 111% in experiment [1] (setting [11]). In addition, the nuclei count, normalised is 105% in experiment [1] (setting [12]), 115% in experiment [1] (setting [13]), 105% in experiment [1] (setting [4]) and 106% in experiment [1] (setting [14]). Besides, the p53-positive nuclei, normalised is -0.0881% (inactive) in experiment [2] (setting [15]); 0.33% (inactive) in experiment [2] (setting [16]); 0.0198% (inactive) in experiment [2] (setting [17]); -0.0843% (inactive) in experiment [2] (setting [5]); -0.042% (inactive) in experiment [2] (setting [18]); -0.0144% in experiment [2] (setting [19]). The p53-positive nuclei, normalised in experiment [2] (setting [20]) was 0.188%; in experiment [2] (setting [21]), 0.151%; in experiment [2] (setting [6]) it was -0.374%; in experiment [2] (setting [22]), 0.0508%.

As for `O=C(C=Cc1ccc(CN(CCO)CCc2c[nH]c3ccccc23)cc1)NO`, the nuclei count, normalised is 37.8% in experiment [1] (setting [3]) and 20.4% in experiment [1] (setting [4]). In addition, the p53-positive nuclei, normalised was 113% (active) in experiment [2] (setting [5]) and 94.4% in experiment [2] (setting [6]).

Turning to `CCc1cc2c(cc1CC)CC(NCC(O)c1ccc(O)c3[nH]c(=O)ccc13)C2` (stereo not given), the nuclei count, normalised in experiment [1] (setting [3]) is 112%; in experiment [1] (setting [4]) it was 110%. The p53-positive nuclei, normalised in experiment [2] (setting [5]) is -0.298% (inactive); in experiment [2] (setting [6]), -0.54%.

As to `CCCCC[C@H](O)/C=C/[C@H]1[C@H](O)CC(=O)[C@@H]1C/C=C\CCCC(=O)OC`, the nuclei count, normalised in experiment [1] (setting [23]) turned out to be 111%; in experiment [1] (setting [24]), 106%. Also, the p53-positive nuclei, normalised in experiment [2] (concentration not given here) was -0.0657% (inactive); in experiment [2] (setting [25]), 0.249%.

Consider `CCC(CC)(NC(=O)C(C)C)C(=O)NC(CCCN=C(N)N)C(=O)NC1(C(=O)NC(c2ccc(F)cc2)c2ccc(F)cc2)CCCC1` (stereo not given), for which the nuclei count, normalised in experiment [1] (setting [3]) was 107%; in experiment [1] (setting [4]), 102%. Moreover, the p53-positive nuclei, normalised in experiment [2] (setting [5]) is -0.0557% (inactive); in experiment [2] (setting [6]), -0.115%.

Consider `c1ccc(-c2nc3c(cnn3C3CCCCC3)[nH]2)c(Cn2cccn2)c1`, for which the nuclei count, normalised in experiment [1] (setting [23]) was 106%; in experiment [1] (setting [24]), 110%. Besides, the figures for the p53-positive nuclei, normalised in experiment [2] (concentration not given here) and in experiment [2] (setting [25]) were -0.0852% (inactive) and 0.144%, respectively.

Turning to `CC(C=CC(=O)NO)=CC(C)C(=O)c1ccc(N(C)C)cc1` (stereo not given), the nuclei count, normalised in experiment [1] (setting [3]) stood at 35.3%; in experiment [1] (setting [4]), 21.2%. For the same compound, the p53-positive nuclei, normalised is 88.9% (active) in experiment [2] (setting [5]) and 74.9% in experiment [2] (setting [6]).

Consider `CN(C)c1ccc(C(=O)NCCCCCCC(=O)NO)cc1`, for which the nuclei count, normalised in experiment [1] (setting [3]) was 54.1%; in experiment [1] (setting [23]) it was 116%; in experiment [1] (setting [4]), 44.8%; in experiment [1] (setting [24]), 100%. In addition, the p53-positive nuclei, normalised in experiment [2] (setting [5]) was 25% (inactive); in experiment [2] (concentration not given here), 0.296% (inactive); in experiment [2] (setting [6]) it was 45%; in experiment [2] (setting [25]) it was 0.159%.

As to `CN(C)c1ccc(C(=O)NCCCCCC(=O)NO)cc1`, the nuclei count, normalised in experiment [1] (setting [23]) was found to be 110%; in experiment [1] (setting [24]) it was 106%. Also, the p53-positive nuclei, normalised in experiment [2] (concentration not given here) is 0.149% (inactive); in experiment [2] (setting [25]), 0.257%.

As for `CC(/C=C/C(=O)NO)=C\[C@@H](C)C(=O)c1ccc(N(C)C)cc1`, the nuclei count, normalised in experiment [1] (setting [23]) turned out to be 53.4%; in experiment [1] (setting [24]) it was 27.6%. Besides, the figures for the p53-positive nuclei, normalised in experiment [2] (concentration not given here) and in experiment [2] (setting [25]) were 55.3% (active) and 61.3%, respectively.

`COC(=O)c1c(NC(=O)CC2SC(=N)NC2=O)sc(C)c1C` (stereo not given): the nuclei count, normalised was 98.4% in experiment [1] (setting [7]); 104% in experiment [1] (setting [8]); 101% in experiment [1] (setting [9]); 101% in experiment [1] (setting [10]); 108% in experiment [1] (setting [11]); 108% in experiment [1] (setting [12]). The nuclei count, normalised in experiment [1] (setting [13]) was determined as 106%; in experiment [1] (setting [14]), 99.8%. Moreover, the p53-positive nuclei, normalised in experiment [2] (setting [15]) is -0.137% (inactive); in experiment [2] (setting [16]), -0.126% (inactive); in experiment [2] (setting [17]), -0.195% (inactive); in experiment [2] (setting [18]) it was -0.114% (inactive); in experiment [2] (setting [19]), -0.000422%; in experiment [2] (setting [20]), -0.116%. The p53-positive nuclei, normalised in experiment [2] (setting [21]) was -0.00728%; in experiment [2] (setting [22]), -0.004%.

With `C[C@]1(C(=O)Nc2ccc(F)nc2)CCCN1c1nc(Nc2cc(C3CC3)[nH]n2)c2cccn2n1`, the nuclei count, normalised in experiment [1] (setting [3]) came to 46.1%; in experiment [1] (setting [4]) it was 30.3%. For the same compound, the p53-positive nuclei, normalised in experiment [2] (setting [5]) was -0.488% (inactive); in experiment [2] (setting [6]), -0.0691%.

With `CN1CCN(c2ccc(Nc3c4ccccc4nc4ccccc34)cc2)CC1`, the nuclei count, normalised came to 95.9% in experiment [1] (measured here: cell number at 24 h, Library stock concentration: 46 uM); 110% in experiment [1] (setting [7]); 90.1% in experiment [1] (measured here: cell number at 24 h, Library stock concentration: 278 uM); 95.8% in experiment [1] (setting [8]); 79.3% in experiment [1] (measured here: cell number at 24 h, Library stock concentration: 1.67 mM); 52.3% in experiment [1] (setting [9]). Further, the nuclei count, normalised was 32.6% and 36.6% in experiment [1] (setting [10]); 96.2% in experiment [1] (measured here: cell number at 48 h, Library stock concentration: 46 uM); 109% in experiment [1] (setting [11]); 93.5% in experiment [1] (measured here: cell number at 48 h, Library stock concentration: 278 uM); 103% in experiment [1] (setting [12]); 81% in experiment [1] (measured here: cell number at 48 h, Library stock concentration: 1.67 mM). Further, the nuclei count, normalised was 48.7% in experiment [1] (setting [13]); 18.8% and 22% in experiment [1] (setting [14]). In addition, the p53-positive nuclei, normalised in experiment [2] (Library stock concentration: 46 uM) was -0.136% (inactive); in experiment [2] (setting [15]) it was -0.131% (inactive); in experiment [2] (Library stock concentration: 278 uM), -0.255% (inactive); in experiment [2] (setting [16]), -0.231% (inactive); in experiment [2] (Library stock concentration: 1.67 mM), -0.00204% (inactive); in experiment [2] (setting [17]) it was 5.16% (inactive). The p53-positive nuclei, normalised in experiment [2] (setting [18]) is 53.2% (active) and 55.4% (active); in experiment [2] (measured here: p53 positive nuclei at 24 h, Library stock concentration: 46 uM), -0.145%; in experiment [2] (setting [19]) it was -0.0662%; in experiment [2] (measured here: p53 positive nuclei at 24 h, Library stock concentration: 278 uM), -0.137%; in experiment [2] (setting [20]), -0.059%; in experiment [2] (measured here: p53 positive nuclei at 24 h, Library stock concentration: 1.67 mM), 0.126%. Moreover, the p53-positive nuclei, normalised in experiment [2] (setting [21]) is 13.1%; in experiment [2] (setting [22]), 88.3% and 79.2%.

As to `CNC(=O)c1nn(C)c2c1C(C)(C)Cc1cnc(Nc3ccc(N4CCN(C)CC4)cc3)nc1-2`, the results for the nuclei count, normalised in experiment [1] (setting [3]) and in experiment [1] (setting [4]) were 62.7% and 44%, respectively. In addition, the p53-positive nuclei, normalised in experiment [2] (setting [5]) is 0.155% (inactive); in experiment [2] (setting [6]), 0.144%.

On to `C=CC(=O)Nc1cccc(Oc2nc(Nc3ccc(N4CCN(C)CC4)cc3)ncc2Cl)c1`, for which the values for the nuclei count, normalised in experiment [1] (setting [3]) and in experiment [1] (setting [4]) were 64.1% and 64.3%, respectively. Further, the p53-positive nuclei, normalised in experiment [2] (setting [5]) was -0.197% (inactive); in experiment [2] (setting [6]), -0.375%.
